# Compound activity as filed in PubChem.
# Sampled rows, rich in hits. Any-hit rate of the full collection: about 3.4%.
# TEAD-YAP inh = TEAD-YAP interaction inhibition | HEK-TIYL cells, TEAD-Gal4/YAP UAS-luciferase luminescence | inhibition, % at 9.12 µM | 640,000 compounds, 1.4% hits; in the data active means inhibition above about 32%;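 further: 0% = median of test compound wells and 100% = reference inhibitor wells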
# FBW7 activator = activators of human E3 ligase FBW7. Q969H0. AlphaScreen FBW7–phospho-cyclin E peptide binding, activator screen. normalized activity (activation), % at 26.1 µM. 650,000 compounds, 0.13% hits. AID 1259310; in the data active means normalized activity above about 1.9%;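 further: purified mutant Fbw7 with reduced substrate affinity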
# GPR151 activ = activators of human GPR151; PathHunter beta-arrestin GPR151 cells, luminescence; activation, % at 11.2 µM; AID 1508602; 650,000 compounds, 1% hits; in the data active means activation above about 4.9%;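 further: 0% = median of compound wells and 100% = cells with positive control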
# Target sequence (Q8TDV0 whole entry, looked up): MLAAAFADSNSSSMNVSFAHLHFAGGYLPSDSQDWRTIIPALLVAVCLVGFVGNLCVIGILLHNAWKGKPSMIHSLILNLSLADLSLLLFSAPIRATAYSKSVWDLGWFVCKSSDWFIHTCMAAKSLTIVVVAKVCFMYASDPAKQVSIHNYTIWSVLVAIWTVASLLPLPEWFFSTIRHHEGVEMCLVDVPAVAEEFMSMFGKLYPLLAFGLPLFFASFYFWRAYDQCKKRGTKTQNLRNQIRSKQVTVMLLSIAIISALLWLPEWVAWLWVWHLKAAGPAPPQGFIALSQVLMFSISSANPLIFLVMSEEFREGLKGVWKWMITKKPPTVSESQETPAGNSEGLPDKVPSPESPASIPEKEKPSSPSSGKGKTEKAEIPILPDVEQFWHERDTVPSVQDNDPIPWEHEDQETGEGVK
# MITF primary = human MITF inhibition, primary screen; O75030; AID 1259374; AlphaScreen MITF homodimerization, bead proximity signal; inhibition, % at 2.6 µM; 650,000 compounds, 0.91% hits; in the data active means inhibition above about 50%;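 further: 0% = vehicle wells with protein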
# MITF confirm = human MITF inhibition, confirmation; shares compounds with MITF primary; AlphaScreen MITF homodimerization, biotin/His-MITF beads; inhibition, % at 2.6 µM; 4,700 compounds, 16% hits;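 active means inhibition above a cutoff derived from the DMSO control wells, cut at about 28% in these data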;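 further: 0% = MITF dimer wells with DMSO only; inhibitors lower the bead chemiluminescence by keeping MITF from dimerizing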
# AlphaScreen DR = AlphaScreen optical interference, dose response counter-screen; shares compounds with MITF primary; AlphaScreen optical interference counterscreen, cell-free; IC50, µM; 480 compounds, 6% hits; call rule not given here
# AS interf ctr = AlphaScreen optical interference, counter-screen | shares compounds with MITF primary | inhibition, % at 2.6 µM | LysRS AlphaScreen counterscreen, signal interference, triplicate | 4,700 compounds, 7.6% hits;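 active means inhibition above a cutoff derived from the DMSO control wells, cut at about 30% in these data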
# Starred values were filed as active, the others as inactive; · = no result given.
SMILES,TEAD-YAP inh,FBW7 activator,GPR151 activ,MITF primary,MITF confirm,AS interf ctr,others
Cc1cc(Cl)c(OCCN2CCNCC2)c(Br)c1,-13,0,3,76*,-5,-7,
COc1ccc(C)cc1S(=O)(=O)N1CCCC(N(C)CCc2ccccc2)C1 (stereo not drawn),-1,0,-1,16,·,·,
O=C(Cc1c(C(=O)O)[nH]c2ccc(Cl)cc12)NCC1COc2ccccc2O1 (stereo not drawn),3,0,1,-2,·,·,
Cn1c(=O)c2c(ncn2Cc2ccccc2Br)n(C)c1=O,21,0,2,-12,·,·,
O=C(CCSCCc1ccccn1)Nc1cc(-c2cccc(Cl)c2)no1,-3,0,1,12,·,·,
C=CC1=C(C(=O)O)N2C(=O)[C@@H](NC(=O)/C(=N\O)c3csc(N)n3)[C@H]2SC1 (stereo in doubt),-8,0,1,59*,59*,46*,
Cc1ccc(-c2nc3ccccc3s2)cc1NC(=O)c1ccc(Cl)cc1,3,0,1,10,·,·,
Cc1ccc(OCCCC(=O)Nc2cccc([N+](=O)[O-])c2)cc1,-10,0,-2,0,·,·,
CC1=C(C(=O)OCc2ccccc2)C(c2cn(-c3ccccc3)nc2-c2ccc(C)cc2)C(C(=O)OCc2ccccc2)=C(C)N1,-9,0,1,12,·,·,
COc1ccc(CC(=O)NNC(=O)c2ccc(C(C)(C)C)cc2)cc1OC,-14,0,-1,7,·,·,
CCC(Nc1ncnc2ccccc12)C(=O)O (stereo not drawn),6,0,0,-1,·,·,
Cn1c(SCC(=O)O)nnc1-c1cnccn1,-5,0,0,61*,9,7,
CCS(=O)(=O)N1CCN(Cc2c[nH]c3ccccc23)CC1,12,0,-2,51*,5,10,
O=P(O)(O)C(O)(CCNC(=S)Nc1ccccc1)P(=O)(O)O,4,0,-1,85*,67*,6,AlphaScreen DR=>6.8
CCN(C(=O)CN1CCN(C)CC1)c1cccc2ccccc12,2,0,0,85*,-4,-4,
O=[N+]([O-])c1ccc(OCCNCc2ccco2)cc1,-10,0,-2,56*,-14,-5,
CC(=O)C1=C(c2ccccc2)N(C(C)=O)n2cnnc2S1,16,0,1,-5,·,·,
CCc1ccc(CN2CCN(Cc3ccc(OC)c(OCc4ccccc4)c3)CC2)cc1,-1,0,-1,74*,3,1,
O=C(CSc1ccc2ccccc2n1)Nc1ccc(F)cc1,-3,0,2,-4,·,·,
CCN1CCN(CCCOc2cccc(C)c2C)CC1,2,0,0,67*,9,8,
CCc1nc(NCC(C)C)c2nnn(Cc3ccccc3)c2n1,-3,0,0,61*,-6,-2,
COc1cc(CN2CCN(S(C)(=O)=O)CC2)ccc1OCc1ccccc1,6,0,2,54*,1,11,
FC(F)(F)c1cc(-c2cnn3c(NC4CCCNC4)ccnc23)cc(C(F)(F)F)c1 (stereo not drawn),2,0,2,-16,·,·,
Cc1cc(Cl)c(OCCOCCN2CCNCC2)c(Cl)c1,3,0,3,90*,18,11,
C=CCN1C2=NCCCN2c2ccccc21,6,0,-1,1,·,·,
SMILES,TEAD-YAP inh,FBW7 activator,GPR151 activ,MITF primary,MITF confirm,AS interf ctr,others
CCOc1ccccc1N1CCN(Cc2cccc(OC)c2O)CC1,8,0,0,17,·,·,
NC(=O)N/N=C/c1ccccc1OCc1cccc(Br)c1,7,0,1,6,·,·,
CCCn1c(SC(C(=O)NC(N)=O)C(C)C)nc2ccccc2c1=O (stereo not drawn),3,0,-1,55*,19,10,
Cc1ncc(CN2CCC(C(=O)Nc3ccc(-n4cccn4)cc3)CC2)s1,-7,1,-1,15,·,·,
O=C(Cc1cn(-c2ccc(NCCN3CCOCC3)nn2)c2ccccc12)NCCCN1CCCC1=O,-4,0,1,59*,5,2,
CC(C)N(CCNc1nc(NC2CCC(O)CC2)nc2c1ncn2Cc1ccc(C(F)(F)F)cc1)C(C)C (stereo not drawn),6,0,-1,-10,·,·,
CC(=O)C(C)n1c(CN2CCN(c3ccccc3)CC2)nc2c1c(=O)n(C)c(=O)n2C (stereo not drawn),3,0,0,-1,·,·,
CC(=O)Oc1cccc(C(=O)Nc2cc(C(=O)O)ccc2C)c1,15,0,1,102*,7,18,
COc1ccc(/C=N/NC(=O)C(=O)Nc2ccc(C)cc2)cc1,9,0,-1,-9,·,·,
O=C1CCCN1c1cccc(NS(=O)(=O)c2cccc3ccccc23)c1,0,0,3,51*,6,-1,
N#C/C(=C\c1ccc(OC(=O)c2ccccn2)cc1)C(N)=O,10,0,-1,53*,31*,56*,
Cc1ncn(-c2ccc(N(C)c3ncc4cccc(-c5ccn[nH]5)c4n3)cc2)n1,15,1,0,58*,57*,10,AlphaScreen DR=>6.5
N[C@H](Cc1ccccc1)c1nc2ccc(-c3ccncc3)cc2[nH]1,17,-1,0,24,·,·,
COc1ccc(CN2CCCC(C(=O)N3CCCC3)C2)c(OC)c1OC (stereo not drawn),14,0,0,93*,-15,-12,
CCN1CCCC1CNCc1csc(-c2ccc(Cl)cc2)n1 (stereo not drawn),-10,0,0,57*,-2,5,
CC(C)c1ccc(NC(=O)CSc2nc3ccccc3n2S(=O)(=O)c2cccs2)cc1,-7,1,0,8,·,·,
CCOc1cc(/C=C2/C(=N)N3N=C(CC)SC3=NC2=O)cc(Cl)c1OCCOc1ccc(C)cc1C,-1,0,1,5,·,·,
Brc1ccccc1CN1CCN(Cc2c[nH]c3ccccc23)CC1,4,0,0,59*,-5,-4,
Cc1ccc2nc(N3CCC(NCCc4ccccc4F)CC3)nc(C)c2c1,12,0,1,73*,-12,-7,
Cc1ccc(C(C)C)c(OCCCCN2CCNCC2)c1,3,0,1,75*,-6,-4,
O=C(Cn1ccccc1=S)c1ccccc1,8,0,-1,63*,6,10,
N#CCCNc1cc(-c2cccc(C(F)(F)F)c2)nc(-c2cccnc2)n1,4,0,0,104*,1,11,
CCCN1Cc2cc(OC)ccc2OC(CC)C1 (stereo not drawn),-3,0,-1,14,·,·,
COC(=O)C(NC(=O)c1ccc(F)cc1)C12CC3CC(CC(C3)C1)C2 (stereo not drawn),6,0,1,18,·,·,
Cc1ccc(CNCc2c(C(=O)O)c(C)n(Cc3ccc(F)cc3)c2C)cc1,10,0,-1,15,·,·,
Cc1ccc(-c2nnn(CC(=O)c3ccc4c(c3)OCCO4)n2)cc1,-4,0,-1,-11,·,·,
CCOc1ccc(NC(=O)CSc2ccc3nnc(-c4ccccc4)n3n2)cc1,0,1,0,7,·,·,
COc1ccc2oc(=O)c(-c3nnc(-c4ccc(Cl)cc4)o3)cc2c1,4,0,-1,84*,3,7,
